In PubChem BioAssay (Tox21):
“And” between values parts separate entries of the source, which are not always exact repeats. Equal values may be shown once. Inconclusive results are not listed. Entries that show only a call come without a potency. The source made the active and inactive calls. Unless noted, calls come from the whole dose curve; as a rule, active = well fitted curve in the direction sought with a large enough effect in the repeat runs; inconclusive = weak or mixed curves; inactive = no such curve, though single readings can be large; an effect the other way counts as inactive or inconclusive.

Legend:
[1] = qHTS assay to test for compound auto fluorescence at 535 nm (green) in HEK293 cells (AID 720680)
[2] = qHTS assay to test for compound auto fluorescence at 460 nm (blue) in HEK293 cell free culture (AID 720681)
Outline: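 Compounds were added to cell-free DMEM with 10% FBS and fluorescence read directly. The blue channel used 405 nm excitation and 460 nm emission, with triamterene as the reference fluorophore.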

[3] = qHTS assay to test for compound auto fluorescence at 535 nm (green) in HEK293 cell free culture (AID 720682)
Outline: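 Green-label autofluorescence (485 nm excitation, 535 nm emission) measured on compound added to cell-free culture medium (DMEM, 10% FBS). Output is expressed relative to fluorescein.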

[4] = qHTS assay to test for compound auto fluorescence at 590 nm (red) in HEK293 cell free culture (AID 720683)
Outline: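 Cell-free wells of DMEM with 10% FBS received compound, and intrinsic fluorescence was read at excitation/emission 540/590 nm. Values expressed as equivalence to Rose Bengal sodium.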

[5] = qHTS assay to test for compound auto fluorescence at 590 nm (red) in HepG2 cell free culture (AID 720684)
Outline: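 Compounds are added to culture medium (MEM, 10% FBS) lacking cells, then fluorescence is read at excitation 540 nm, emission 590 nm, with Rose Bengal sodium as the equivalency standard.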

[6] = qHTS assay to test for compound auto fluorescence at 460 nm (blue) in HepG2 cell free culture (AID 720685)
Outline: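 Compound (23 nL) or DMSO pinned into cell-free MEM with 10% FBS; blue fluorescence read at 405/460 nm excitation/emission, expressed as auto-fluorescence equivalency to triamterene.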

[7] = qHTS assay to test for compound auto fluorescence at 535 nm (green) in HepG2 cell free culture (AID 720686)
[8] = qHTS assay to test for compound auto fluorescence at 460 nm (blue) in HepG2 cells (AID 720687)
Outline: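 HepG2 cells in MEM with 10% FBS, attached overnight at 37 C, were exposed to compound or DMSO for 1 hr at 37 C, 5% CO2. Blue fluorescence was read at 405/460 nm, with triamterene as reference fluorophore.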

[9] = qHTS assay to identify small molecule antagonists of the glucocorticoid receptor (GR) signaling pathway - cell viability counter screen (AID 720693); note: nearly all actives have a fitted effect of over 55% in size; note: potency is the fitted concentration of half-maximal effect
[10] = qHTS assay for identifying genotoxic compounds that show differential cytotoxicity against isogenic chicken DT40 cell lines with known DNA damage response pathways - wild type cell line (AID 743012); note: nearly all actives have a fitted effect of over 60% in size; note: potency is the fitted concentration of half-maximal effect
Outline: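 Wild-type DT40 cells (300/well) exposed to compounds for 40 hours at 37 C/5% CO2. Viability read by CellTiter-Glo luminescence after 30 min at room temperature.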

[11] = qHTS assay for identifying genotoxic compounds that show differential cytotoxicity against isogenic chicken DT40 cell lines with known DNA damage response pathways - Rad54/Ku70 mutant cell line (AID 743015); note: nearly all actives have a fitted effect of over 60% in size; note: potency is the fitted concentration of half-maximal effect
[12] = qHTS assay to identify small molecule antagonists of the androgen receptor (AR) signaling pathway - cell viability counter screen (AID 743033; note: nearly all actives have a fitted effect of over 45% in size)
[13] = molecular target: Androgen receptor (Homo sapiens) (UniProt P10275); experiment: qHTS assay to identify small molecule agonists of the androgen receptor (AR) signaling pathway (AID 743036; active = well fitted activation curve with a large enough effect in the signal ratio in the repeat runs, with a control signal flat, not every such curve was filed as active; the % refers to the signal ratio; note: potency is the fitted concentration of half-maximal effect)
Androgen receptor (Homo sapiens), sequence (P10275 whole entry, looked up): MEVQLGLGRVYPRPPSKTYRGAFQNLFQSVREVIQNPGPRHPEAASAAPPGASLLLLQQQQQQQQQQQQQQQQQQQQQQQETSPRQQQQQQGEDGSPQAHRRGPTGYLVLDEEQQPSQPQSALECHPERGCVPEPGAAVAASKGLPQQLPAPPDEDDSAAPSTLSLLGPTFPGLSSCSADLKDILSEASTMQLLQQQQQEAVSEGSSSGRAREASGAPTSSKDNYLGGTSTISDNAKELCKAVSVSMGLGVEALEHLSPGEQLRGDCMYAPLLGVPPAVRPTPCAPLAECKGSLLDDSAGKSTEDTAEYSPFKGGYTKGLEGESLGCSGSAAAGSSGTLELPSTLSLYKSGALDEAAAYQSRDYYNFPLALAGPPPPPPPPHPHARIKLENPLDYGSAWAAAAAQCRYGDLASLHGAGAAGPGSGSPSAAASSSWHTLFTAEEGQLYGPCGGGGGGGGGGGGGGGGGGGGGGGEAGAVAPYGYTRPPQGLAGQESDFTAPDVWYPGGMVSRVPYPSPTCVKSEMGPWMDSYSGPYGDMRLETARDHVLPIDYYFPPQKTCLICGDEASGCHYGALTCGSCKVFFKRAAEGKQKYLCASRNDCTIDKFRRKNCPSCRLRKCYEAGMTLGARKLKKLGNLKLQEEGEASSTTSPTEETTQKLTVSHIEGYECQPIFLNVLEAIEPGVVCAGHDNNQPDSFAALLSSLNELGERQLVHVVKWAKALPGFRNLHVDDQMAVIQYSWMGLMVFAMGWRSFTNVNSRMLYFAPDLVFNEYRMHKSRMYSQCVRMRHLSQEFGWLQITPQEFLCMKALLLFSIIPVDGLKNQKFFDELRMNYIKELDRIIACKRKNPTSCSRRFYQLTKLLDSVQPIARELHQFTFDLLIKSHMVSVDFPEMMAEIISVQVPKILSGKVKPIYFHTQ
Outline: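 AR-UAS-bla HEK293 cells, plated 4 h before dosing, were treated with compound for 16 h at 37C. beta-Lactamase reporter read after 2 h with LiveBLAzer B/G FRET substrate at room temperature.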

[14] = molecular target: Androgen receptor (Homo sapiens) (UniProt P10275); experiment: qHTS assay to identify small molecule agonists of the androgen receptor (AR) signaling pathway using the MDA cell line (AID 743040; note: nearly all actives have a fitted effect of over 20% in size; note: potency is the fitted concentration of half-maximal effect)
Outline: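 Human breast carcinoma MDA-kb2 reporter cells (MMTV-luc, AR/GR elements) were treated for 16 h at 37C in 0% CO2 following a 5 h settling period. Signal was quantified by ONE-Glo luminescence.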

[15] = qHTS assay to identify small molecule antagonists of the androgen receptor (AR) signaling pathway using the MDA cell line - cell viability counter screen (AID 743041; note: nearly all actives have a fitted effect of over 45% in size)
Outline: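 Same-well cytotoxicity was assessed by CellTiter-Fluor in MDA-kb2 AR-luc cells after 16 h of compound treatment under R1881 agonism.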

[16] = molecular target: Androgen receptor (Homo sapiens) (UniProt P10275); experiment: qHTS assay to identify small molecule antagonists of the androgen receptor (AR) signaling pathway using the MDA cell line (AID 743042; note: nearly all actives have a fitted effect of over 55% in size)
Outline: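 MDA-kb2 breast carcinoma cells carrying MMTV-luciferase (AR/GR responsive) were co-treated with compounds and the agonist R1881 for 16 h at 37C. Inhibition read as ONE-Glo luminescence; CellTiter-Fluor fluorescence measured in parallel for cytotoxicity.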

[17] = qHTS assay for identifying genotoxic compounds that show differential cytotoxicity against isogenic chicken DT40 cell lines with known DNA damage response pathways - Rev3 mutant cell line (AID 743014); note: nearly all actives have a fitted effect of over 55% in size; note: potency is the fitted concentration of half-maximal effect
[18] = molecular target: Androgen receptor (Homo sapiens) (UniProt P10275); experiment: qHTS assay to identify small molecule antagonists of the androgen receptor (AR) signaling pathway (AID 743035; active = well fitted inhibition curve with a large enough effect in the signal ratio in the repeat runs, not every such curve was filed as active; the % refers to the signal ratio)
Outline: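 HEK293 cells stably carrying UAS-beta-lactamase reporter, 2,000/well, given compounds plus R1881 agonist and incubated 16 h at 37C. LiveBLAzer B/G FRET substrate then added for 2 h at room temperature before fluorescence reading.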

[19] = molecular target: Glucocorticoid receptor (Homo sapiens) (UniProt P04150); experiment: qHTS assay to identify small molecule agonists of the glucocorticoid receptor (GR) signaling pathway (AID 720691; active = well fitted activation curve with a large enough effect in the signal ratio in the repeat runs, not every such curve was filed as active; the % refers to the signal ratio); settings: GR-bla HeLa, beta-lactamase reporter ratio, 18 h; activation: at 62.4 µM (top of the series)
Glucocorticoid receptor (Homo sapiens), sequence (P04150 whole entry, looked up): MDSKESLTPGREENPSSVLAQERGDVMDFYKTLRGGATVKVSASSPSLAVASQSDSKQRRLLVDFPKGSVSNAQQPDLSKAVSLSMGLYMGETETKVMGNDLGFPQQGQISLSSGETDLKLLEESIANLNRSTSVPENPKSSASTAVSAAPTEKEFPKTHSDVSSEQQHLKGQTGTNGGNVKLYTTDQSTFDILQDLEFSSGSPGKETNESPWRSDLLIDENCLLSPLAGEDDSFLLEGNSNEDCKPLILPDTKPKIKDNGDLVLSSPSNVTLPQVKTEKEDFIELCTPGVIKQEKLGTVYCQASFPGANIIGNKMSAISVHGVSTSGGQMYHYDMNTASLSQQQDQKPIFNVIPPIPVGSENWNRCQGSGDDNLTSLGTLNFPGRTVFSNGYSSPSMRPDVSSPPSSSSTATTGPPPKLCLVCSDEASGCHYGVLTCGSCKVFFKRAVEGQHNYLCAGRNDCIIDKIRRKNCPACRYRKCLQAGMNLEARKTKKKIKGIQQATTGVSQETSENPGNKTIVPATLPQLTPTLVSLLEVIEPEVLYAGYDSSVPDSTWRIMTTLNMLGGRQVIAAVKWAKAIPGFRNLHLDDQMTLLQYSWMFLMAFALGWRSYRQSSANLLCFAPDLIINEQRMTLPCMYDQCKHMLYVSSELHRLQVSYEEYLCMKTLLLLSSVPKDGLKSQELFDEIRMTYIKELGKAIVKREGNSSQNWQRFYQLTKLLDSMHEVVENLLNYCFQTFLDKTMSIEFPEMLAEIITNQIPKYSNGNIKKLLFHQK
Outline: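 GR-bla HeLa cells carrying a GRE-driven beta-lactamase reporter, exposed to compounds for 18 h at 37 C. Reporter activation read as fluorescence after 2 h with LiveBLAzer B/G FRET substrate at room temperature.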

[20] = molecular target: Glucocorticoid receptor (Homo sapiens) (UniProt P04150); experiment: qHTS assay to identify small molecule antagonists of the glucocorticoid receptor (GR) signaling pathway (AID 720692; active = well fitted inhibition curve with a large enough effect in the signal ratio in the repeat runs, not every such curve was filed as active; the % refers to the signal ratio)
Outline: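 GR-bla HeLa cells carrying a GRE-driven beta-lactamase reporter received compound after 4 h plating, then dexamethasone (5 nM final). After 18 h at 37C, the FRET substrate was loaded for 2 h at room temperature and fluorescence read.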

| SMILES | Potency [1] | Potency [2] | Potency [3] | Potency [4] | Potency [5] | outcome [6] | Potency [7] | outcome [8] | Potency [9] | Potency [10] | Potency [11] | Potency [12] | Potency [13] | Potency [14] | Potency [15] | Potency [16] | Potency [17] | Potency [18] | Potency [19] | Potency [20] |
| --- | --- | --- | --- | --- | --- | --- | --- | --- | --- | --- | --- | --- | --- | --- | --- | --- | --- | --- | --- | --- |
| CC(C)[C@@H]1CC[C@@H](C)C[C@H]1OC(=O)c1ccccc1O | inactive | inactive | inactive | inactive | inactive | inactive | inactive | inactive | inactive | inactive | inactive | inactive | inactive | inactive | inactive | inactive |  |  |  |  |
| CCC(=O)O[C@H]1CC[C@H]2[C@@H]3CCc4cc(O)ccc4[C@H]3CC[C@]12C | inactive | inactive | inactive | inactive | inactive | inactive | inactive | inactive |  | 23.7 µM (active) | 23.7 µM (active) | inactive | 3.01 µM (active) | 4.73 µM (active) | inactive | inactive | 21.1 µM (active) |  |  |  |
| CC(O)[C@H]1CC[C@H]2[C@@H]3CC[C@@H]4C[C@@H](O)CC[C@]4(C)[C@H]3CC[C@]12C (stereo partly specified) | inactive | inactive | inactive | inactive | inactive | inactive | inactive | inactive | inactive |  |  | inactive |  |  | inactive |  |  |  |  |  |
| CC(NNC(=O)c1ccccc1)c1ccccc1 (stereo unspecified) | inactive | inactive | inactive | inactive | inactive | inactive | inactive | inactive | inactive |  | inactive | inactive | inactive | inactive | inactive | inactive | inactive |  |  |  |
| CC(C)[C@@H](C)/C=C/[C@@H](C)[C@H]1CC[C@H]2/C(=C/C=C3\C[C@@H](O)CC[C@@H]3C)CCC[C@]12C | inactive | inactive | inactive | inactive | inactive | inactive | inactive | inactive | inactive |  |  | inactive |  |  | inactive |  |  |  |  |  |
| COC(=O)[C@H]1[C@H]2C[C@@H]3c4[nH]c5ccccc5c4CCN3C[C@H]2C[C@@H](OC(=O)c2cc(OC)c(OC)c(OC)c2)[C@@H]1OC | inactive | inactive | inactive | inactive | inactive | inactive | inactive | inactive | inactive |  | 1.68 µM (active) and 26.6 µM (active) |  |  |  | inactive |  | 1.68 µM (active) and 21.1 µM (active) |  |  |  |
| CN1CCc2c(c3ccccc3n2Cc2ccccc2)C1 | inactive | inactive | inactive | inactive | inactive | inactive | inactive | inactive | inactive |  |  | inactive |  |  | inactive |  |  |  |  |  |
| CNC(=O)c1c(I)c(C(=O)NCC(=O)Nc2c(I)c(C(=O)O)c(I)c(C(=O)NCCO)c2I)c(I)c(N(C)C(C)=O)c1I | inactive | inactive | inactive | inactive | inactive | inactive | inactive | inactive | inactive | inactive | inactive |  |  |  | inactive |  |  |  |  |  |
| OCC(S)CS (stereo unspecified) | inactive | inactive | inactive | inactive | inactive | inactive | inactive | inactive |  |  | 8.41 µM (active) | inactive |  | inactive |  |  | 18.8 µM (active) | inactive |  |  |
| O=C[C@H](O)[C@@H](O)[C@H](O[C@H]1O[C@H](CO)[C@@H](O[C@H]2O[C@H](CO)[C@@H](O)[C@H](O)[C@H]2O)[C@H](O)[C@H]1O)[C@H](O)CO | inactive | inactive | inactive | inactive | inactive | inactive | inactive |  | inactive | inactive | inactive | inactive | 7.56 µM (active) | 1.68 µM (active) | inactive | inactive | inactive | inactive | inactive |  |
| NC(=O)Oc1ccc(Cc2ccccc2)cc1 | inactive | inactive | inactive | inactive | inactive |  | inactive | inactive | inactive | inactive | inactive | inactive |  |  |  |  | inactive |  | inactive | inactive |
| CC[C@H](C)[C@H]1O[C@]2(CC[C@@H]1C)C[C@@H]1C[C@@H](C/C=C(\C)[C@@H](O[C@H]3C[C@H](OC)[C@@H](O[C@H]4C[C@H](OC)[C@@H](O)[C@H](C)O4)[C@H](C)O3)[C@@H](C)/C=C/C=C3\CO[C@@H]4[C@H](O)C(C)=C[C@@H](C(=O)O1)[C@]34O)O2 | inactive | inactive | inactive | inactive | inactive | inactive | inactive | inactive | 6.01 µM (active) | 3.76 µM (active) | 7.5 µM (active) |  |  | inactive | inactive | inactive |  | inactive |  |  |
| C=C1/C(=C\C=C2/CCC[C@]3(C)[C@@H]([C@H](C)OCCC(C)(C)O)CC[C@@H]23)C[C@@H](O)C[C@@H]1O | inactive | inactive | inactive | inactive | inactive | inactive | inactive | inactive |  | 8.41 µM (active) | 13.3 µM (active) | inactive |  |  | inactive |  | 13.3 µM (active) |  |  |  |
| CN1c2cc(O)c(N=NC(N)=O)cc2CC1S(=O)(=O)O (stereo unspecified) | inactive | inactive | inactive | inactive | inactive | inactive | inactive | inactive | inactive | inactive | inactive |  |  |  | inactive |  |  |  |  |  |
| CCOC(=O)Nc1ccc2c(c1)N(C(=O)CN(C)C)c1ccccc1CC2 | inactive | inactive | inactive | inactive | inactive | inactive | inactive | inactive | inactive | 61.1 µM (active) |  | inactive |  |  |  |  |  |  |  |  |
